# Measurements taken from the supplement of paper PMC8728848.
# Shown is part of a subset that was picked to be rich in the strongest signals.
# B1: AMA (Arum maculatun) (protein)
# chain: MAKLLLLLLLPAIVGLAVPRSAAAVGSNYMLSGETLNTDGRLTNGELTLIMQVDCNLVLYHGGWQSNTANNGRDCKLTLTDFGELVIKSGTGSTVWSSGSKQSMKGNYAAVVHPEGRLVIYGPSVFKINPSGAGLNGLPLRNIPLTNNMLFSGQVLYGDGTLSARNHKLVMQGDCNMVLYGGKYGWQSNTHGNGKYCFAMLTHKGELVIRDDDFKSVWSSKSSSKQGDYVFILQDDSLAIIYGPAVFSTGSKKMISMVTN
# Legend:
# Assay in all cases: glycan array binding signal (z-score within array); higher = stronger binding
# Details in all cases: glycan notation: IUPAC condensed, linker removed
# [1] = target: Fuc(a1-2)Gal(b1-3)GalNAc(b1-3)Gal
# Method in brief: (§1)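 From the Consortium for Functional Glycomics database, 3228 arrays were curated, keeping only those whose protein sequence was available. Binding is given as a within-array Z-score averaged across arrays sharing a protein sequence and across linkers. Negative Z-scores can be read as non-binding.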
# [2] = target: Fuc(a1-2)Gal(b1-3)GlcNAc
# Method in brief: as §1
# [3] = target: Fuc(a1-2)Gal(b1-3)GlcNAc(b1-3)Gal(b1-4)Glc
# Method in brief: as §1
# [4] = target: Fuc(a1-2)Gal(b1-3)GlcNAc6S
# Method in brief: as §1
# [5] = target: Fuc(a1-2)Gal(b1-4)Glc6S
# Method in brief: as §1
# [6] = target: Fuc(a1-2)[Gal(a1-3)]Gal(b1-3)GalNAc
# Method in brief: as §1
# [7] = target: Fuc(a1-2)[GalNAc(a1-3)]Gal(b1-3)GlcNAc(b1-6)GalNAc
# Method in brief: as §1
# [8] = target: Fuc(a1-3)GlcNAc
# Method in brief: as §1
# [9] = target: Gal(a1-3)Gal(b1-3)GlcNAc
# Method in brief: as §1
# [10] = target: Gal(a1-3)Gal(b1-3)GlcNAc(b1-6)GalNAc
# Method in brief: as §1
# [11] = target: Gal(a1-4)Gal(b1-3)GlcNAc(b1-2)Man(a1-3)[Gal(a1-4)Gal(b1-3)GlcNAc(b1-2)Man(a1-6)]Man(b1-4)GlcNAc(b1-4)GlcNAc
# Method in brief: as §1
# [12] = target: Gal(a1-6)Glc
# Method in brief: as §1
# [13] = target: Gal(b1-3)Gal(b1-4)GlcNAc
# Method in brief: as §1
# [14] = target: Gal(b1-3)GlcNAc(b1-2)Man(a1-3)[Gal(b1-3)GlcNAc(b1-2)Man(a1-6)]Man(b1-4)GlcNAc(b1-4)GlcNAc
# Method in brief: as §1
# [15] = target: Gal(b1-3)GlcNAc(b1-2)Man(a1-3)[GlcNAc(b1-4)][Gal(b1-3)GlcNAc(b1-2)Man(a1-6)]Man(b1-4)GlcNAc(b1-4)GlcNAc
# Method in brief: as §1
# [16] = target: Gal(b1-3)GlcNAc(b1-3)Gal(b1-3)GlcNAc
# Method in brief: as §1
# [17] = target: Gal(b1-3)[Neu5Ac(a2-6)]GlcNAc(b1-6)Gal(b1-4)Glc
# Method in brief: as §1
# [18] = target: Gal(b1-4)GlcNAc(a1-6)Gal(b1-4)GlcNAc
# Method in brief: as §1
# [19] = target: Gal(b1-4)GlcNAc(b1-2)Man(a1-3)Man(b1-4)GlcNAc(b1-4)GlcNAc
# Method in brief: as §1
# [20] = target: Gal(b1-4)GlcNAc(b1-2)Man(a1-3)[Gal(b1-4)GlcNAc(b1-2)Man(a1-6)]Man(b1-4)GlcNAc(b1-4)GlcNAc
# Method in brief: as §1
# [21] = target: Gal(b1-4)GlcNAc(b1-2)Man(a1-3)[Man(a1-6)]Man(b1-4)GlcNAc(b1-4)GlcNAc
# Method in brief: as §1
# [22] = target: Gal(b1-4)GlcNAc(b1-3)Gal(b1-3)GalNAc
# Method in brief: as §1
# [23] = target: Gal(b1-4)GlcNAc(b1-3)Gal(b1-4)GlcNAc(b1-3)GalNAc
# Method in brief: as §1
# [24] = target: Gal(b1-4)GlcNAc(b1-3)Gal(b1-4)[Fuc(a1-3)]GlcNAc(b1-3)Gal(b1-4)[Fuc(a1-3)]GlcNAc
# Method in brief: as §1
# [25] = target: Gal(b1-4)GlcNAc(b1-3)[Gal(b1-4)GlcNAc(b1-6)]Gal(b1-4)GlcNAc
# Method in brief: as §1
# [26] = target: Gal(b1-4)GlcNAc(b1-3)[GlcNAc(b1-6)]Gal(b1-4)GlcNAc
# Method in brief: as §1
# [27] = target: Gal(b1-4)GlcNAc(b1-6)[Gal(b1-3)]GalNAc
# Method in brief: as §1
# [28] = target: Gal(b1-6)Gal
# Method in brief: as §1
# [29] = target: Gal3S(b1-3)GlcNAc
# Method in brief: as §1
# [30] = target: Gal3S(b1-4)Glc
# Method in brief: as §1
# [31] = target: Gal3S6S(b1-4)GlcNAc
# Method in brief: as §1
# [32] = target: GalNAc(a1-3)GalNAc
# Method in brief: as §1
# [33] = target: GalNAc(b1-4)Gal(b1-4)Glc
# Method in brief: as §1
# [34] = target: GalNAc3S(b1-4)GlcNAc
# Method in brief: as §1
# [35] = target: GalNAc3S(b1-4)GlcNAc3S
# Method in brief: as §1
# [36] = target: GalNAc3S(b1-4)[Fuc(a1-3)]GlcNAc
# Method in brief: as §1
# [37] = target: GlcNAc(a1-4)Gal(b1-4)GlcNAc(b1-3)Gal(b1-4)GlcNAc
# Method in brief: as §1
# [38] = target: GlcNAc(a1-4)Gal(b1-4)GlcNAc(b1-3)Gal(b1-4)[Fuc(a1-3)]GlcNAc(b1-3)Gal(b1-4)[Fuc(a1-3)]GlcNAc
# Method in brief: as §1
# [39] = target: GlcNAc(b1-2)Man(a1-3)[GlcNAc(b1-2)Man(a1-6)]Man(b1-4)GlcNAc(b1-4)GlcNAc
# Method in brief: as §1
# [40] = target: GlcNAc(b1-2)[GlcNAc(b1-4)]Man(a1-3)[GlcNAc(b1-2)Man(a1-6)]Man(b1-4)GlcNAc(b1-4)GlcNAc
# Method in brief: as §1
# [41] = target: GlcNAc(b1-3)Gal
# Method in brief: as §1
# [42] = target: GlcNAc(b1-3)Gal(b1-4)GlcNAc(b1-2)Man(a1-3)[GlcNAc(b1-3)Gal(b1-4)GlcNAc(b1-2)Man(a1-6)]Man(b1-4)GlcNAc(b1-4)[Fuc(a1-6)]GlcNAc
# Method in brief: as §1
# [43] = target: GlcNAc6S(b1-3)Gal(b1-4)GlcNAc
# Method in brief: as §1
# [44] = target: Kdn(a2-3)Gal(b1-3)GalNAc
# Method in brief: as §1
# [45] = target: Man(a1-2)Man(a1-3)[Man(a1-2)Man(a1-6)]Man(a1-6)[Man(a1-3)[Man(a1-6)]Man(a1-6)]Man(b1-4)GlcNAc(b1-4)GlcNAc
# Method in brief: as §1
# [46] = target: Man(a1-2)Man(a1-3)[Man(a1-6)]Man(a1-6)[Man(a1-2)Man(a1-3)]Man(b1-4)GlcNAc(b1-4)GlcNAc
# Method in brief: as §1
# [47] = target: Man(a1-2)Man(a1-6)[Man(a1-3)]Man(a1-6)[Man(a1-2)Man(a1-2)Man(a1-3)]Man
# Method in brief: as §1
# [48] = target: Man(a1-2)Man(a1-6)[Man(a1-3)]Man(a1-6)[Man(a1-2)Man(a1-2)Man(a1-3)]Man(b1-4)GlcNAc(b1-4)GlcNAc
# Method in brief: as §1
# [49] = target: Man(a1-3)[Man(a1-6)]Man(a1-6)[Man(a1-2)Man(a1-3)]Man(b1-4)GlcNAc(b1-4)GlcNAc
# Method in brief: as §1
# [50] = target: Man(a1-3)[Man(a1-6)]Man(a1-6)[Man(a1-3)]Man(b1-4)GlcNAc(b1-4)GlcNAc
# Method in brief: as §1
# [51] = target: Man(a1-3)[Man(a1-6)]Man(b1-4)GlcNAc(b1-4)GlcNAc
# Method in brief: as §1
# [52] = target: Neu5Ac(a2-3)Gal(b1-3)GlcNAc(b1-3)Gal(b1-3)GlcNAc
# Method in brief: as §1
# [53] = target: Neu5Ac(a2-3)Gal(b1-3)[Fuc(a1-4)]GlcNAc
# Method in brief: as §1
# [54] = target: Neu5Ac(a2-3)Gal(b1-3)[Fuc(a1-4)]GlcNAc(b1-3)Gal(b1-4)[Fuc(a1-3)]GlcNAc
# Method in brief: as §1
# [55] = target: Neu5Ac(a2-3)Gal(b1-3)[Neu5Ac(a2-3)Gal(b1-4)]GlcNAc
# Method in brief: as §1
# [56] = target: Neu5Ac(a2-6)Gal(b1-4)GlcNAc(b1-2)Man(a1-3)[GlcNAc(b1-2)Man(a1-6)]Man(b1-4)GlcNAc(b1-4)GlcNAc
# Method in brief: as §1
# [57] = target: Neu5Ac(a2-6)Gal(b1-4)GlcNAc(b1-2)Man(a1-3)[Neu5Ac(a2-6)Gal(b1-4)GlcNAc(b1-2)Man(a1-6)]Man(b1-4)GlcNAc(b1-4)[Fuc(a1-6)]GlcNAc
# Method in brief: as §1
# [58] = target: Neu5Gc(a2-8)Neu5Gc(a2-3)Gal(b1-4)GlcNAc
# Method in brief: as §1
# [59] = target: Neu5Gc(a2-8)Neu5Gc(a2-3)Gal(b1-4)GlcNAc(b1-3)Gal(b1-4)GlcNAc
# Method in brief: as §1
# [60] = target: Neu5Gc(a2-8)Neu5Gc(a2-6)Gal(b1-4)GlcNAc
# Method in brief: as §1
# [61] = target: Neu5Gc(b2-6)Gal(b1-4)GlcNAc
# Method in brief: as §1
binder,measurement,setting,value
B1,glycan array binding signal (z-score),[1],-0.21
same,glycan array binding signal (z-score),[2],-0.176
same,glycan array binding signal (z-score),[3],-0.22
same,glycan array binding signal (z-score),[4],-0.207
same,glycan array binding signal (z-score),[5],-0.208
same,glycan array binding signal (z-score),[6],-0.211
same,glycan array binding signal (z-score),[7],-0.216
same,glycan array binding signal (z-score),[8],-0.221
same,glycan array binding signal (z-score),[9],-0.21
same,glycan array binding signal (z-score),[10],-0.216
same,glycan array binding signal (z-score),[11],5.86
same,glycan array binding signal (z-score),[12],-0.214
same,glycan array binding signal (z-score),[13],-0.208
same,glycan array binding signal (z-score),[14],3.15
same,glycan array binding signal (z-score),[15],-0.205
same,glycan array binding signal (z-score),[16],-0.207
same,glycan array binding signal (z-score),[17],-0.198
same,glycan array binding signal (z-score),[18],-0.215
same,glycan array binding signal (z-score),[19],-0.215
same,glycan array binding signal (z-score),[20],3.36
same,glycan array binding signal (z-score),[21],0.479
same,glycan array binding signal (z-score),[22],-0.219
same,glycan array binding signal (z-score),[23],-0.149
same,glycan array binding signal (z-score),[24],-0.209
same,glycan array binding signal (z-score),[25],-0.213
same,glycan array binding signal (z-score),[26],-0.227
same,glycan array binding signal (z-score),[27],-0.212
same,glycan array binding signal (z-score),[28],-0.208
same,glycan array binding signal (z-score),[29],-0.209
same,glycan array binding signal (z-score),[30],-0.211
same,glycan array binding signal (z-score),[31],-0.213
same,glycan array binding signal (z-score),[32],-0.209
same,glycan array binding signal (z-score),[33],-0.203
same,glycan array binding signal (z-score),[34],-0.22
same,glycan array binding signal (z-score),[35],-0.217
same,glycan array binding signal (z-score),[36],-0.216
same,glycan array binding signal (z-score),[37],-0.205
same,glycan array binding signal (z-score),[38],-0.201
same,glycan array binding signal (z-score),[39],6.01
same,glycan array binding signal (z-score),[40],7.69
same,glycan array binding signal (z-score),[41],-0.211
same,glycan array binding signal (z-score),[42],2.21
same,glycan array binding signal (z-score),[43],-0.202
same,glycan array binding signal (z-score),[44],-0.207
same,glycan array binding signal (z-score),[45],3.87
same,glycan array binding signal (z-score),[46],3.3
same,glycan array binding signal (z-score),[47],-0.213
same,glycan array binding signal (z-score),[48],4.91
same,glycan array binding signal (z-score),[49],8.56
same,glycan array binding signal (z-score),[50],4.09
same,glycan array binding signal (z-score),[51],3.64
same,glycan array binding signal (z-score),[52],-0.204
same,glycan array binding signal (z-score),[53],-0.218
same,glycan array binding signal (z-score),[54],-0.226
same,glycan array binding signal (z-score),[55],0.441
same,glycan array binding signal (z-score),[56],0.845
same,glycan array binding signal (z-score),[57],0.863
same,glycan array binding signal (z-score),[58],-0.22
same,glycan array binding signal (z-score),[59],-0.215
same,glycan array binding signal (z-score),[60],-0.211
same,glycan array binding signal (z-score),[61],-0.21
